Key:
Assay in all cases: log2 ratio of Biotin-Ahx-Ub-VS probe labelling (compound/DMSO); higher = less target engagement, active = hit call of the paper (q ≤ 0.05, log2 ratio ≤ -1)
Settings in all cases: treatment time: 3 h
[1] = compound: CCC1N(CCc2sccc12)C(=O)CCl
In short: (§1)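 DUBs in HEK293T lysate were labelled with Biotin-Ahx-Ub-VS (0.5 µM final, 1 h) after a 3 h treatment with compound at 50 or 200 µM or with DMSO, done in triplicate on 495 µg of lysate per sample. NeutrAvidin-enriched proteins were digested with LysC and trypsin and run by diaPASEF LC-MS/MS. Median-normalised label-free quantities gave average base-two log ratios of compound to DMSO by unpaired t-test, restricted to proteins with at least 2 unique peptides.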

[2] = compound: CN1c2ccccc2C(CS1(=O)=O)NC(=O)CCl
In short: as §1

[3] = compound: Cl.ClCC(=O)N1CCc2ncncc2C1
In short: as §1

[4] = compound: Cl.Cn1ncc2C(CCCc12)NC(=O)CCl
In short: as §1

[5] = compound: ClCC(=O)NC1CCOc2ccccc12
In short: as §1

[6] = compound: ClCC(=O)NC1CCCc2ccccc12
In short: (§2)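 Spectronaut label-free, global-median-normalised protein quantities underlie these values, which are average ratios of compound to vehicle from an unpaired t-test. They are reported as log2 and include only proteins identified by two or more unique peptides. Samples of HEK293T lysate (495 µg) were treated in triplicate with a compound concentration series or vehicle for 3 h, then labelled with Biotin-Ahx-Ub-VS at 0.5 µM final for 1 h before NeutrAvidin enrichment, LysC and trypsin digestion, and diaPASEF LC-MS/MS.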

[7] = compound: ClCC(=O)N[C@@H]1CCCc2ccccc12
In short: as §2

[8] = compound: ClCC(=O)N[C@H]1CCCc2ccccc12
In short: as §2

[9] = compound: CCC1N(CCc2cc(OC)c(Cl)cc12)C(=O)CCl
In short: as §1

[10] = compound: CCCC1N(CCc2cc(OC)c(OC)cc12)C(=O)CCl
In short: as §1

[11] = compound: CN(Cc1cccc(Br)c1)C(=O)CCl
In short: as §1

[12] = compound: CN(Cc1cccc(OCc2ccccc2C)c1)C(=O)CCl
In short: as §1

[13] = compound: CN(Cc1ccccc1)C(=O)CCl
In short: as §1

[14] = compound: COc1ccc(CN(C)C(=O)CCl)cc1
In short: as §1

[15] = compound: COc1cccc(CN(CCCc2ccccc2)C(=O)CCl)c1
In short: as §1

[16] = compound: ClCC(=O)N1CCc2cc(Cl)c(Cl)cc2C1
In short: as §1

[17] = compound: ClCC(=O)N1CCc2nc(ncc2C1)-c1ccccc1
In short: as §1

[18] = compound: ClCC(=O)N1CCc2nocc2C1
In short: as §1

[19] = compound: ClCC(=O)N1CCc2scc(Br)c2C1
In short: as §1

[20] = compound: ClCC(=O)NC(C1CCCC1)c1cccs1
In short: as §1

Measured: log2 ratio of Biotin-Ahx-Ub-VS probe labelling

UniProt Q9P2H5
Chain of UniProt Q9P2H5 (Q9P2H5 whole entry): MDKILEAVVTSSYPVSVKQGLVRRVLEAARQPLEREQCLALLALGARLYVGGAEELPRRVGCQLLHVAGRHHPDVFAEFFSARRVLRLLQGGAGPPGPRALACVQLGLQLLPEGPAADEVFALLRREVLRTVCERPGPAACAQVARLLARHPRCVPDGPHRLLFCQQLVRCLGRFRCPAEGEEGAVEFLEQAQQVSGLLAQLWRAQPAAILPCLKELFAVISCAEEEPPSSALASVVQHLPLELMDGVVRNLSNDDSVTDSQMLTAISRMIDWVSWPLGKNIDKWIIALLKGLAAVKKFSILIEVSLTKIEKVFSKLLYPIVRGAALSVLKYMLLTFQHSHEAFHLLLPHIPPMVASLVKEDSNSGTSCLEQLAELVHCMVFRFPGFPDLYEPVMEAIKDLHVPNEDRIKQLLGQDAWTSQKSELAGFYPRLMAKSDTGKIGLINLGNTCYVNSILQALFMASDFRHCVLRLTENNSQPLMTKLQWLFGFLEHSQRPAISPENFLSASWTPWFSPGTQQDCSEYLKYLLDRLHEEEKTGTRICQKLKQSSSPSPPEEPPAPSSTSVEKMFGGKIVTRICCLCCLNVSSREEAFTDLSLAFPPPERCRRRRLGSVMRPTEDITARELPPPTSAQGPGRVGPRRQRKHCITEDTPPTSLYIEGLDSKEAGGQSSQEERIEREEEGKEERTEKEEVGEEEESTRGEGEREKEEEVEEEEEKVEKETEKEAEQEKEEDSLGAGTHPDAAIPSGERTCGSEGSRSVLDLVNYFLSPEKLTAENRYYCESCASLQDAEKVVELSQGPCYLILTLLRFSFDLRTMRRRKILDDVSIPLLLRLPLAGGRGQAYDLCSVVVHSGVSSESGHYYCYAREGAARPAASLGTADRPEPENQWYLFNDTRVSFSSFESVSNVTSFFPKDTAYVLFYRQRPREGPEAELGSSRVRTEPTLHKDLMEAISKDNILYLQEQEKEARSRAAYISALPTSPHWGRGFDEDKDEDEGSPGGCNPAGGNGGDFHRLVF
inactive: [1]; compound concentration: 50uM -0.0377 | [1]; compound concentration: 200uM 0.00874 | [2]; compound concentration: 50uM -0.392 | [2]; compound concentration: 200uM -0.0291 | [3]; compound concentration: 50uM -0.175 | [3]; compound concentration: 200uM -0.43 | [4]; compound concentration: 50uM 0.0391 | [4]; compound concentration: 200uM 0.177 | [5]; compound concentration: 50uM -0.286 | [5]; compound concentration: 200uM -0.188 | [6]; compound concentration: 0.78uM -0.0934 | [6]; compound concentration: 1.56uM -0.117 | [6]; compound concentration: 3.13uM -0.133 | [6]; compound concentration: 6.25uM -0.0237 | [6]; compound concentration: 12.5uM -0.00833 | [6]; compound concentration: 25uM -0.293 | [6]; compound concentration: 50uM -0.0682 | [6]; compound concentration: 100uM -0.133 | [6]; compound concentration: 200uM -0.168 | [7]; compound concentration: 0.78uM -0.164 | [7]; compound concentration: 1.56uM -0.0308 | [7]; compound concentration: 3.13uM -0.0316 | [7]; compound concentration: 6.25uM -0.151 | [7]; compound concentration: 12.5uM -0.2 | [7]; compound concentration: 25uM -0.0579 | [7]; compound concentration: 50uM 0.05 | [7]; compound concentration: 100uM -0.00994 | [7]; compound concentration: 200uM -0.0974 | [8]; compound concentration: 0.78uM 0.0582 | [8]; compound concentration: 1.56uM -0.146 | [8]; compound concentration: 3.13uM -0.121 | [8]; compound concentration: 6.25uM -0.0964 | [8]; compound concentration: 12.5uM -0.172 | [8]; compound concentration: 25uM -0.164 | [8]; compound concentration: 50uM -0.0898 | [8]; compound concentration: 100uM -0.0993 | [8]; compound concentration: 200uM 0.0345 | [9]; compound concentration: 50uM 0.132 | [9]; compound concentration: 200uM -0.452 | [10]; compound concentration: 50uM -0.52 | [10]; compound concentration: 200uM -0.532 | [11]; compound concentration: 50uM 0.0586 | [11]; compound concentration: 200uM -0.355 | [12]; compound concentration: 50uM -0.626 | [12]; compound concentration: 200uM -0.327 | [13]; compound concentration: 50uM -0.0969 | [13]; compound concentration: 200uM -0.154 | [14]; compound concentration: 50uM -0.301 | [14]; compound concentration: 200uM -0.182 | [15]; compound concentration: 50uM -0.114 | [15]; compound concentration: 200uM -0.29 | [16]; compound concentration: 50uM -0.263 | [16]; compound concentration: 200uM -0.82 | [17]; compound concentration: 50uM 0.133 | [17]; compound concentration: 200uM -0.449 | [18]; compound concentration: 50uM -0.415 | [18]; compound concentration: 200uM -0.273 | [19]; compound concentration: 50uM -0.192 | [19]; compound concentration: 200uM -0.595 | [20]; compound concentration: 50uM 0.156 | [20]; compound concentration: 200uM 0.0366

YOD1 (UniProt Q5VVQ6)
Chain of UniProt Q5VVQ6 (Q5VVQ6 whole entry): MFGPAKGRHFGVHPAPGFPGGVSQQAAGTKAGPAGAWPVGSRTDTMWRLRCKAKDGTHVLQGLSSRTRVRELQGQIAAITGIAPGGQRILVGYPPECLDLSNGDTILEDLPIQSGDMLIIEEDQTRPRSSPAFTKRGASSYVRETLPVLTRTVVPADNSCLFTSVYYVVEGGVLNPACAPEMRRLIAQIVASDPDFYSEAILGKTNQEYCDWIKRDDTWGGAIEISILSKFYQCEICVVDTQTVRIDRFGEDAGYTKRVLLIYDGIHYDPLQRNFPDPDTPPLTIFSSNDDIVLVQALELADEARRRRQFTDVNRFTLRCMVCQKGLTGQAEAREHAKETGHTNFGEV
inactive: [1]; compound concentration: 50uM -0.141 | [1]; compound concentration: 200uM -0.171 | [2]; compound concentration: 50uM -0.237 | [2]; compound concentration: 200uM -0.218 | [3]; compound concentration: 50uM -0.0162 | [3]; compound concentration: 200uM -0.45 | [4]; compound concentration: 50uM 0.0347 | [4]; compound concentration: 200uM -0.0749 | [5]; compound concentration: 50uM -0.0482 | [5]; compound concentration: 200uM 0.0949 | [6]; compound concentration: 0.78uM -0.286 | [6]; compound concentration: 1.56uM -0.115 | [6]; compound concentration: 3.13uM -0.302 | [6]; compound concentration: 6.25uM -0.266 | [6]; compound concentration: 12.5uM -0.478 | [6]; compound concentration: 25uM -0.333 | [6]; compound concentration: 50uM -0.142 | [6]; compound concentration: 100uM -0.14 | [6]; compound concentration: 200uM -0.258 | [7]; compound concentration: 0.78uM -0.469 | [7]; compound concentration: 1.56uM -0.274 | [7]; compound concentration: 3.13uM -0.434 | [7]; compound concentration: 6.25uM -0.346 | [7]; compound concentration: 12.5uM -0.221 | [7]; compound concentration: 25uM -0.268 | [7]; compound concentration: 50uM -0.264 | [7]; compound concentration: 100uM -0.248 | [7]; compound concentration: 200uM -0.262 | [8]; compound concentration: 0.78uM -0.197 | [8]; compound concentration: 1.56uM -0.309 | [8]; compound concentration: 3.13uM -0.298 | [8]; compound concentration: 6.25uM -0.173 | [8]; compound concentration: 12.5uM -0.186 | [8]; compound concentration: 25uM -0.167 | [8]; compound concentration: 50uM -0.0663 | [8]; compound concentration: 100uM -0.169 | [8]; compound concentration: 200uM -0.282 | [9]; compound concentration: 50uM 0.213 | [9]; compound concentration: 200uM -0.308 | [10]; compound concentration: 50uM -0.12 | [10]; compound concentration: 200uM -0.312 | [11]; compound concentration: 50uM -0.152 | [11]; compound concentration: 200uM 0.742 | [12]; compound concentration: 50uM -0.555 | [12]; compound concentration: 200uM -0.132 | [13]; compound concentration: 50uM -0.391 | [13]; compound concentration: 200uM -0.259 | [14]; compound concentration: 50uM -0.465 | [14]; compound concentration: 200uM -0.288 | [15]; compound concentration: 50uM -0.0608 | [15]; compound concentration: 200uM 0.000762 | [16]; compound concentration: 50uM 0.356 | [16]; compound concentration: 200uM -0.373 | [17]; compound concentration: 50uM 0.102 | [17]; compound concentration: 200uM 0.0411 | [18]; compound concentration: 50uM -0.0213 | [18]; compound concentration: 200uM -0.416 | [19]; compound concentration: 50uM 0.039 | [19]; compound concentration: 200uM -0.482 | [20]; compound concentration: 50uM -0.11 | [20]; compound concentration: 200uM 0.00107

UniProt O00487
Chain of UniProt O00487 (O00487 whole entry): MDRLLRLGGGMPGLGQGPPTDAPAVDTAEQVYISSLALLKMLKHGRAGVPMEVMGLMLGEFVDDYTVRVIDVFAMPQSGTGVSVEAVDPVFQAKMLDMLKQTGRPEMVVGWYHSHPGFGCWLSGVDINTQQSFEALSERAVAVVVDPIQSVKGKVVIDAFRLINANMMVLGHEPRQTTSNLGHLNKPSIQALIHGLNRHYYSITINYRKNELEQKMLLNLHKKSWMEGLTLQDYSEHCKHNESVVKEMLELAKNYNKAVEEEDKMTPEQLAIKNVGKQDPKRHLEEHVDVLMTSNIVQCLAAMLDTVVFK
inactive: [1]; compound concentration: 50uM -0.193 | [1]; compound concentration: 200uM -0.218 | [2]; compound concentration: 50uM -0.0425 | [2]; compound concentration: 200uM -0.0779 | [3]; compound concentration: 50uM 0.107 | [3]; compound concentration: 200uM -0.106 | [4]; compound concentration: 50uM -0.124 | [4]; compound concentration: 200uM -0.336 | [5]; compound concentration: 50uM 0.217 | [5]; compound concentration: 200uM -0.351 | [6]; compound concentration: 0.78uM -0.644 | [6]; compound concentration: 1.56uM -0.964 | [6]; compound concentration: 3.13uM -0.768 | [6]; compound concentration: 6.25uM -0.916 | [6]; compound concentration: 12.5uM -0.0532 | [6]; compound concentration: 25uM -1.08 | [6]; compound concentration: 50uM -1.09 | [6]; compound concentration: 100uM -0.828 | [6]; compound concentration: 200uM -0.122 | [7]; compound concentration: 0.78uM -0.274 | [7]; compound concentration: 1.56uM -0.457 | [7]; compound concentration: 3.13uM -0.399 | [7]; compound concentration: 6.25uM -0.508 | [7]; compound concentration: 12.5uM -0.515 | [7]; compound concentration: 25uM -0.563 | [7]; compound concentration: 50uM -0.92 | [7]; compound concentration: 100uM 0.108 | [7]; compound concentration: 200uM -0.319 | [8]; compound concentration: 0.78uM -0.768 | [8]; compound concentration: 1.56uM -0.631 | [8]; compound concentration: 3.13uM -0.859 | [8]; compound concentration: 6.25uM -0.646 | [8]; compound concentration: 12.5uM 0.00923 | [8]; compound concentration: 25uM -0.657 | [8]; compound concentration: 50uM -0.0791 | [8]; compound concentration: 100uM -0.905 | [8]; compound concentration: 200uM -0.369 | [9]; compound concentration: 50uM 0.0571 | [9]; compound concentration: 200uM 0.132 | [10]; compound concentration: 50uM 0.000271 | [10]; compound concentration: 200uM -0.108 | [11]; compound concentration: 50uM -0.27 | [11]; compound concentration: 200uM -0.709 | [12]; compound concentration: 50uM -0.154 | [12]; compound concentration: 200uM -0.202 | [13]; compound concentration: 50uM -0.0192 | [13]; compound concentration: 200uM 0.243 | [14]; compound concentration: 50uM -0.0826 | [14]; compound concentration: 200uM -0.0205 | [15]; compound concentration: 50uM 0.102 | [15]; compound concentration: 200uM 0.0842 | [16]; compound concentration: 50uM -0.325 | [16]; compound concentration: 200uM -0.335 | [17]; compound concentration: 50uM -0.128 | [17]; compound concentration: 200uM 0.13 | [18]; compound concentration: 50uM -0.239 | [18]; compound concentration: 200uM -0.187 | [19]; compound concentration: 50uM -0.175 | [19]; compound concentration: 200uM -0.724 | [20]; compound concentration: 50uM -0.101 | [20]; compound concentration: 200uM -0.0832
